The supplement of paper PMC9135407
“And” between values parts separate entries of the source, which are not always exact repeats. Identical values can stand only once. Counter-ions that a name gives are not always drawn. Hit rate of the full screen: of about 5,800 compounds, about 620 (11%) showed activity. The full list was thinned out, with actives kept by preference. Unmarked numbers belong to inactive results.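 Rule for the calls: active = score above a cut-off or among the top three wells of a plate; in these data no inactive exceeds 0.85.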

System: primary human hepatic stellate cells (donor 1)
Assay: scaled lipid accumulation score (0 = DMSO-like, 1 = nortriptyline-like); higher = stronger HSC inactivation (lipid re-accumulation), active = hit call of the paper
Settings: 48 h
Description: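 Primary lipid accumulation screen in primary human hepatic stellate cell myofibroblasts (donor 1, passage 8) in 384-well plates. 100 nL of library compound was pin-transferred into 30 µL medium in duplicate, and cells were treated for 48 h. The 'Scaled' score combines distance from plate baseline, toxicity and reproducibility penalties, and is normalised to nortriptyline (positive) and DMSO (negative) controls on each plate. A hit is defined as scaled >0.85 or among the top 3 wells per plate.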

[1] = library stock concentration: 80 uM
[2] = library stock concentration: 400 uM
[3] = library stock concentration: 2 mM
[4] = library stock concentration: 10 mM
[5] = library stock concentration: 1 mM
[6] = library stock concentration: 3.33 mM

## COC(=O)/C=C/C(=O)N(O)CCCCNCc1ccc(COC(=O)Nc2cccc3ccccc23)cc1 [Methylstat]
[1]
  scaled lipid accumulation score: ≤ 0
[2]
  scaled lipid accumulation score: ≤ 0
[3]
  scaled lipid accumulation score: ≤ 0
[4]
  scaled lipid accumulation score: 0.26

## CCCCC[C@H](O)/C=C/[C@H]1[C@H](O)CC(=O)[C@@H]1CCCCCCCCC(=O)O [1a,1b-dihomo Prostaglandin E1]
[5]
  scaled lipid accumulation score: ≤ 0

## CC1=C(/C=C/C(C)=C/C=C/C(C)=C/C=C/C=C(C)/C=C/C=C(C)/C=C/C2=C(C)C(=O)CCC2(C)C)C(C)(C)CCC1=O [Canthaxanthin]
Library stock concentration: 3.5 mM
  scaled lipid accumulation score: 1.25 (active)

## CC1=C(/C=C/C(C)=C/C=C/C(C)=C/C=C/C=C(C)/C=C/C=C(C)/C=C/C2=C(C)CCCC2(C)C)C(C)(C)CCC1 [Beta Carotene]
[6]
  scaled lipid accumulation score: ≤ 0
[4]
  scaled lipid accumulation score: ≤ 0

## CC1=C(/C=C/C(C)=C/C=C/C(C)=C/C=C/C=C(C)/C=C/C=C(C)/C=C/C2=C(C)C(=O)[C@@H](O)CC2(C)C)C(C)(C)C[C@H](O)C1=O [Astaxanthin]
[4]
  scaled lipid accumulation score: ≤ 0

## CC(=O)N1CCCC1C(=O)O (stereo unspecified) [N-acetylproline]
[4]
  scaled lipid accumulation score: ≤ 0

## C[C@]12C=CC(=O)C=C1CC[C@@H]1[C@@H]2[C@@H](O)C[C@@]2(C)[C@H]1CC[C@]2(O)C(=O)COC(=O)CCC(=O)O
[4]
  scaled lipid accumulation score: ≤ 0

## O=C(CCc1ccc(O)cc1)c1c(O)cc(O)cc1O[C@@H]1O[C@H](CO)[C@@H](O)[C@H](O)[C@H]1O [Phlorizin]
[6]
  scaled lipid accumulation score: ≤ 0
[4]
  scaled lipid accumulation score: ≤ 0

## CCCCC/C=C\C=C1\C(=O)CC[C@@H]1C/C=C\CCCC(=O)O
[5]
  scaled lipid accumulation score: ≤ 0

## CC(=O)OC[C@H]1O[C@@H]([S-])[C@H](OC(C)=O)[C@@H](OC(C)=O)[C@@H]1OC(C)=O.CCP(CC)CC.[Au+] [Auranofin]
[4]
  scaled lipid accumulation score: 0.439

## CC[P](CC)(CC)=[Au][S][C@@H]1O[C@H](COC(C)=O)[C@@H](OC(C)=O)[C@H](OC(C)=O)[C@H]1OC(C)=O [Auranofin]
Library stock concentration: 2.9 mM
  scaled lipid accumulation score: 0.86 (active)

## CC[C@@H](CO)Nc1nc(NCc2ccc(-c3ccccn3)cc2)c2ncn(C(C)C)c2n1 [CR8, (S)-Isomer]
[6]
  scaled lipid accumulation score: ≤ 0

## CSc1nc(N)c2ncn([C@@H]3O[C@H](COP(=O)(O)OP(=O)(O)OP(=O)(O)O)[C@H](O)C3O)c2n1 (stereo partly specified) [2-Methylthioadenosine triphosphate tetrasodium]
[4]
  scaled lipid accumulation score: ≤ 0

## CS(=O)(=O)c1ccc(-n2nc(C(F)(F)F)cc2-c2ccc(F)cc2)cc1
[4]
  scaled lipid accumulation score: ≤ -0.055

## CS(=O)(=O)CCNCc1nc(-c2ccc3ncnc(Nc4ccc(OCc5cccc(F)c5)c(Cl)c4)c3c2)cs1.Cl.Cl
[4]
  scaled lipid accumulation score: 1.38 (active)

## C=CC(=O)Nc1ccc2ncnc(Nc3ccc(OCc4cccc(F)c4)c(Cl)c3)c2c1
[1]
  scaled lipid accumulation score: ≤ -0.016
[2]
  scaled lipid accumulation score: ≤ -0.016
[3]
  scaled lipid accumulation score: ≤ -0.016
[6]
  scaled lipid accumulation score: 0.132
[4]
  scaled lipid accumulation score: 0.378 and 0.75

## CCC(=O)Nc1ccc2ncnc(Nc3cccc(Br)c3)c2c1
[6]
  scaled lipid accumulation score: ≤ 0

## Cc1cc(Nc2ncnc3ccc(-c4ccc(CNCCS(C)(=O)=O)o4)cc23)ccc1Oc1ccn2ncnc2c1 [HER2-Inhibitor-1] [listing 1 of 2 here]
[6]
  scaled lipid accumulation score: 0.203

## Cc1ccc(CNc2ncnc3ccc(-c4ccc(CO)o4)cc23)o1
[6]
  scaled lipid accumulation score: ≤ -0.009
[4]
  scaled lipid accumulation score: ≤ 0

## CS(=O)(=O)CCNCc1ccc(-c2ccc3ncnc(Nc4ccc(OCc5cccc(F)c5)c(Cl)c4)c3c2)o1 [listing 1 of 2 here]
[1]
  scaled lipid accumulation score: ≤ 0
[2]
  scaled lipid accumulation score: ≤ 0 and 0.144
[3]
  scaled lipid accumulation score: 0.42
[4]
  scaled lipid accumulation score: 0.429

## CS(=O)(=O)CCNCc1ccc(-c2ccc3ncnc(Nc4ccc(OCc5cccc(F)c5)c(Cl)c4)c3c2)o1 [listing 2 of 2 here]
[3]
  scaled lipid accumulation score: 1.7 (active)

## Cc1cc(Nc2ncnc3ccc(-c4ccc(CNCCS(C)(=O)=O)o4)cc23)ccc1Oc1ccn2ncnc2c1 [HER2-Inhibitor-1] [listing 2 of 2 here]
[4]
  scaled lipid accumulation score: 0.977 (active)

## CC(C)(O)CC(=O)NCCn1ccc2ncnc(Nc3ccc(Oc4cccc(C(F)(F)F)c4)c(Cl)c3)c21
[6]
  scaled lipid accumulation score: ≤ 0
[4]
  scaled lipid accumulation score: 0.302

## C[C@@H]1COC(Nc2ccc3ncnc(Nc4ccc(OCc5nccs5)c(Cl)c4)c3c2)=N1 [Varlitinib]
[6]
  scaled lipid accumulation score: 0.382
[4]
  scaled lipid accumulation score: 0.594

## CC(C)CCCCCCC/C=C/C(=O)O [trans-.DELTA.2-11-methyl-Dodecenoic Acid]
[5]
  scaled lipid accumulation score: ≤ 0

## CC(C)=CCC/C(C)=C/CC/C(C)=C/CSCC(=O)O [Farnesylthioacetic acid]
[5]
  scaled lipid accumulation score: ≤ -0.021

## CC(C)=CCC/C(C)=C/CC/C(C)=C/CSCC(=O)O [S-Farnesyl Thioacetic Acid]
[5]
  scaled lipid accumulation score: 0.018

## CCCCCCCCCC(=O)NC(CN1CCOCC1)C(O)c1ccccc1 (stereo unspecified) [PDMP (hydrochloride)]
[5]
  scaled lipid accumulation score: ≤ 0

## C1CCN2C[C@@H]3C[C@@H](CN4CCCC[C@@H]34)[C@H]2C1 [Sparteine (-)]
  scaled lipid accumulation score: ≤ 0

## C1CCN2C[C@@H]3C[C@@H](CN4CCCC[C@@H]34)[C@H]2C1 [Sparteine sulfate]
Library stock concentration: 6 mM
  scaled lipid accumulation score: ≤ -0.001
[4]
  scaled lipid accumulation score: 0.072

## CCCCC[C@H](O)/C=C/[C@H]1[C@H](O)CC(=O)[C@@H]1C/C=C\CCCC(=O)O [Prostaglandin  E2]
[5]
  scaled lipid accumulation score: ≤ -0.021

## CCCCC[C@H](O)/C=C/[C@H]1[C@H](O)CC(=O)[C@@H]1C/C=C\CCCC(=O)O [Prostaglandin E2]
[5]
  scaled lipid accumulation score: ≤ 0
[4]
  scaled lipid accumulation score: ≤ -0.001

## CCCCC[C@H](O)/C=C/[C@H]1[C@H](O)CC(=O)[C@@H]1C/C=C\CCCC(=O)O [Dinoprostone]
Library stock concentration: 5.7 mM
  scaled lipid accumulation score: ≤ -0.006

## Cc1ccc2c(c1)C(=O)C1(O)CCN(c3ccccc3)C1=N2 (single isomer, unassigned; (-)) [(-)-Blebbistatin]
[1]
  scaled lipid accumulation score: ≤ -0.001
[2]
  scaled lipid accumulation score: ≤ -0.001
[5]
  scaled lipid accumulation score: ≤ 0
[3]
  scaled lipid accumulation score: ≤ -0.001
[6]
  scaled lipid accumulation score: ≤ -0.009
[4]
  scaled lipid accumulation score: 0.264

## CCCCC/C=C\C/C=C\CC/C=C\CCCC(=O)OC [Pinolenic Acid methyl ester]
[5]
  scaled lipid accumulation score: ≤ 0

## CC(C)(C)c1cnc(CSc2cnc(NC(=O)C3CCNCC3)s2)o1
[1]
  scaled lipid accumulation score: 0.373
[2]
  scaled lipid accumulation score: 0.262 and 0.17
[3]
  scaled lipid accumulation score: 0.414 and 0.498
[6]
  scaled lipid accumulation score: 0.468
[4]
  scaled lipid accumulation score: 0.32 and 0.42 and 0.56

## CN([C@@H](Cc1ccc(OS(=O)(=O)c2cccc3cnccc23)cc1)C(=O)N1CCN(c2ccccc2)CC1)S(=O)(=O)c1cccc2cnccc12
[1]
  scaled lipid accumulation score: ≤ 0
[2]
  scaled lipid accumulation score: ≤ 0
[3]
  scaled lipid accumulation score: ≤ 0
[4]
  scaled lipid accumulation score: 0.021

## COC(=O)C1=CO[C@@H](C)[C@H]2CN3CCc4c([nH]c5ccccc45)[C@@H]3C[C@H]12 [Ajmalicine hydrochloride]
  scaled lipid accumulation score: 0.17

## CCCCc1nn(-c2ccccc2C(F)(F)F)c(=O)n1Cc1ccc(-c2ccccc2S(=O)(=O)NC(=O)c2sccc2C)cc1
[4]
  scaled lipid accumulation score: ≤ -0.001

## c1ccc2c(-c3cnn4cc(-c5ccc(N6CCNCC6)cc5)cnc34)ccnc2c1
[1]
  scaled lipid accumulation score: 0.107
[2]
  scaled lipid accumulation score: ≤ -0.009
[3]
  scaled lipid accumulation score: 0.656
[4]
  scaled lipid accumulation score: 0.103

## CCCCCC(=O)CC[C@@H]1[C@@H](C/C=C\CCCC(=O)O)[C@@H](O)C[C@H]1O [13,14-dihydro-15-keto Prostaglandin F2.alpha.]
[5]
  scaled lipid accumulation score: ≤ 0

## NC(=O)c1cccc(-c2cc(Nc3ccc(OC(F)(F)F)cc3)ncn2)c1
[1]
  scaled lipid accumulation score: ≤ 0
[2]
  scaled lipid accumulation score: ≤ 0
[3]
  scaled lipid accumulation score: 0.03
[6]
  scaled lipid accumulation score: ≤ 0
[4]
  scaled lipid accumulation score: ≤ 0 and 0.198

## CCCCCCCCCCCCC(O)C(=O)O (stereo unspecified) [2-Hydroxymyristic acid]
[5]
  scaled lipid accumulation score: 0.03

## CCCCCCCCCCCCC(O)C(=O)O (stereo unspecified) [2-Hydroxymyristic Acid]
[5]
  scaled lipid accumulation score: ≤ 0

## COC1=C(OC)C(=O)c2ccccc2C1=O [2,3-Dimethoxy-1,4-naphthoquinone]
[4]
  scaled lipid accumulation score: 0.634

## CC1=CC(=O)c2ccccc2C1=O [Menadione] [listing 1 of 2 here]
  scaled lipid accumulation score: 0.873 (active)

## CC1=CC(=O)c2ccccc2C1=O [Menadione] [listing 2 of 2 here]
[6]
  scaled lipid accumulation score: ≤ 0
[4]
  scaled lipid accumulation score: 0.707 and ≤ 0
Library stock concentration: 11.6 mM
  scaled lipid accumulation score: 0.594

## O=C1NC(=O)/C(=C/c2ccc3nccnc3c2)S1
[1]
  scaled lipid accumulation score: ≤ -0.016
[2]
  scaled lipid accumulation score: ≤ -0.016
[3]
  scaled lipid accumulation score: ≤ -0.016
[4]
  scaled lipid accumulation score: ≤ -0.016

## COc1cc(CNC(=O)CCCC/C=C/C(C)C)ccc1O [(E)-Capsaicin]
[4]
  scaled lipid accumulation score: ≤ 0

## COc1cc(CNC(=O)CCCC/C=C/C(C)C)ccc1O [E-Capsaicin]
Library stock concentration: 16.4 mM
  scaled lipid accumulation score: 0.112

## COc1cc(CNC(=O)CCCC/C=C/C(C)C)ccc1O [E-capsaicin]
[4]
  scaled lipid accumulation score: ≤ 0

## COc1cc(CNC(=O)CCCC/C=C/C(C)C)ccc1O [Capsaicin]
  scaled lipid accumulation score: ≤ 0
[5]
  scaled lipid accumulation score: ≤ 0
[4]
  scaled lipid accumulation score: ≤ 0

## COc1c(C)c2c(c(O)c1C/C=C(\C)CCC(=O)OCCN1CCOCC1)C(=O)OC2 [Mycophenolate Mofetil]
[6]
  scaled lipid accumulation score: ≤ 0
[4]
  scaled lipid accumulation score: ≤ 0

## CC(C)c1cccc(C(C)C)c1N1C(=O)c2ccc(O)cc2C1=O
[4]
  scaled lipid accumulation score: 0.259

## CN(C)CC(C)(C)CNc1nn2c(-c3ccccc3)nnc2cc1C1CCC1
[2]
  scaled lipid accumulation score: ≤ -0.005
[3]
  scaled lipid accumulation score: ≤ -0.005
[4]
  scaled lipid accumulation score: 0.159
